Measured values reported in the supplement of paper PMC11417369.
± gives the standard deviation of the averaged measurements. Over roughly 25,000 sequences, “ln(normalized median fluorescence intensity)” has its median near 10; the highest 2% begin near 12. This is one part of a sample in which the highest values are shown more often than they occur.

tested on: PfAP2-G AP2 domain (GST-tagged); assay: gcPBM binding intensity (ln(normalized median fluorescence intensity)); higher = stronger DNA binding
How it was run: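 After 1 h on an Agilent 4 × 180k array of primer-extended double-stranded 36-bp intergenic genomic probes and negative controls, bound GST-tagged P. falciparum DNA-binding domains were detected with Alexa488 anti-GST antibody and scanned at 488 nm. The domains had been expressed in E. coli, and binding took place in 1× PBS with 1% milk, 0.2 mg/ml BSA, 0.5% salmon testes DNA and 0.03% Triton X-100. Binding intensity is the highest Masliner-normalised natural-log median intensity across replicate spots of either probe orientation.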

Row | Sequence | gcPBM binding intensity (ln)
1 | AATTTACAAAAAAGAAAAAAAAAAAAAAAGATACTT [CACACA_negctrl_site1434] | 9.65 ± 0.071
2 | ATATTTATATTTATGTGTACATATGAAATAATTATT [XGTACX_site7765] | 11.5 ± 0.72
3 | AGTTTGATTTTTTCTTATAATATATTATTATATATT [CACACA_negctrl_site376] | 9.975 ± 0.021
4 | AGAAAAAAAAAAAAATGTACAGACTTTTTCTTATAA [XGTACX_site6481] | 11 ± 0.55
5 | AAAACAAACATTACACGTACAAAACAAGTTATAGAC [XGTACX_site6320] | 11.4 ± 0.74
6 | ATATATATATATATATGTACTTAATATTTCTTATTT [XGTACX_site6206] | 11 ± 0.76
7 | ATATATAATATATACACACACATGTATATATAAATA [CACACA_site1968] | 9.87 ± 0.16
8 | ATATACACACAAAAACGTACACATATATATATGTAT [XGTACX_site2673] | 11.7 ± 0.86
9 | ATACGAAAAAAAAAAAGTACACAAAAATATCTACAT [XGTACX_site2051] | 11.7 ± 1.1
10 | TAAATAAAAATACAGTGTACTTTTTTCTATTTAAAA [XGTACX_site3288] | 11.7 ± 1.2
11 | ATAGAACAGAAAAGGCGTACAATAATATGTAAACAA [XGTACX_site2828] | 11.8 ± 1.1
12 | ATATGTATGAAGTGTACACATATATTGTATTTTCTT [CACACA_site5503] | 11.7 ± 0.91
13 | TATGTGTAATATTTTTGTACAGAAAAAAAAAAAAAA [XGTACX_site7075] | 10.8 ± 0.77
14 | ATTAAAAACGGGTGTACACATATATAAATATATATA [CACACA_site4539] | 11.7 ± 0.89
15 | TTCTTACATGAGTGTACACACTTTTTTTCAGAAAAT [CACACA_site4215] | 11.7 ± 1
16 | ATAAATCATAAGGAGAGTACATAAATAAAATAATCA [XGTACX_site8825] | 11.2 ± 0.71
17 | TTTCTTGGGAGACATGCATGTACCAGAACAAAATAA [TGCATGCA_site272] | 10.9 ± 0.64
18 | TATTACCCATATTATACACACATATATTATATATAT [CACACA_site1567] | 10.3 ± 0.2
19 | ATATATATATATAAATGTACATTGTGTGTTGTAAGA [XGTACX_site2434] | 10.8 ± 0.38
20 | TAATAAAAAATATATACACACAAATAAATAAATAAA [CACACA_site4037] | 9.77 ± 0.071

Row | Sequence | gcPBM binding intensity (ln)
21 | ATAATTATCATAGGATGTACATATTTATTTTGTATA [XGTACX_site7797] | 11.2 ± 0.67
22 | ATTTAAGTAGTACATACACACACATATACAAAAAGA [CACACA_site9317] | 11.7 ± 1.3
23 | TAGTATAATATGAACACACACACACGCACAAAAAAA [CACACA_site7035] | 10.4 ± 0.2
24 | AAAAACGATTAATGTGTACACACATAGTTATAAACA [CACACA_site8659] | 11.7 ± 1.2
25 | GTTCATAAAAATTTTTGTACCCATAAAATATTCCTC [XGTACX_site8611] | 11.2 ± 0.65
26 | TGTTTATTTTTAAAAAGTACATATTTAAAAAACTTC [XGTACX_site271] | 11.4 ± 1
27 | GAAAAGTAGACAATATGTACATATAGTATTTATAAA [XGTACX_site878] | 11.1 ± 0.69
28 | ATGTATGAAAAAATGTGTACATAATTTTTTTTTTTT [XGTACX_site5444] | 11.7 ± 1
29 | AAAAATATAATATAATGTACACATAAACAAAAAAAA [XGTACX_site3658] | 11.4 ± 0.84
30 | CATATAATATAATTATGTACATATATAATAATATAC [XGTACX_site5278] | 11.2 ± 0.69
31 | AACGATATAGGTACTACACACATTATGTCATCCTAT [CACACA_site7205] | 11.2 ± 0.77
32 | ATTTTTTAAAATATTTGTACATATATAATGCATATA [XGTACX_site7026] | 11 ± 0.64
33 | AAAAAAAAAAAAAGGTGTACAAGTATAATTACATAA [XGTACX_site534] | 11.5 ± 0.95
34 | CTCATCCTTACATACACACACATATATATATATATA [CACACA_site103] | 10.3 ± 0.41
35 | AATGTACACCCACCCACACACAAACAAATATATATA [CACACA_site5521] | 11.4 ± 0.92
36 | GAAAATTTTTGGTGTACACAAAAAAATCCAAAAAAA [CACACA_site5042] | 11.7 ± 0.87
37 | TGGAAATTCTCAGGAGTGCATATTTGCAGTTTACGT [GTGCAC_site9768] | 10.3 ± 0.25
38 | CATATGTAGGGAACAATATAATATGCTTTGAATATG [GTGCAC_negctrl_site524] | 10.2 ± 0.14
39 | TAATTTAAAAATATAAATGTTTCACTTATATATTTT [TGCATGCA_negctrl_site399] | 9.41 ± 0.27
40 | AATAAATTCATGAATTGTACGTAATGATAACATGAA [XGTACX_site2591] | 11.3 ± 0.75

Row | Sequence | gcPBM binding intensity (ln)
41 | ATAATTATAAAATAAACACACATATATATTTATATG [CACACA_site440] | 9.98 ± 0.16
42 | ACCAAATTATCAAATGGTACACATAAAATAATAAAA [XGTACX_site865] | 11.3 ± 0.74
43 | TTTTATTTATATTATACACACAAGGAAAAAAAAAAA [CACACA_site7690] | 10.2 ± 0.26
44 | AAAACTATAATGAATAGTACATAAAAATGGATATAT [XGTACX_site6056] | 11 ± 0.5
45 | ATATTATACCCGTGTACACATTATAACCATATATAA [CACACA_site5933] | 11.7 ± 0.82
46 | AAAACATATTTTAAAAGTACTTGAAAAAAAATTTTC [XGTACX_site3940] | 11 ± 0.56
47 | AATTATATATTATCATGTACAAATATAGTAATACAA [XGTACX_site6845] | 10.7 ± 0.4
48 | ATAAAATAAATATAACCACACACGAAAGAGAGAGAA [CACACA_site9075] | 10.09 ± 0.057
49 | AACACCAAACAAAGGTGTACATATAGGAAAAAATCT [XGTACX_site1006] | 11.3 ± 0.81
50 | TATACACATATATAAACACACAAAAAAAAAAAAAAA [CACACA_site7041] | 9.78 ± 0.53
51 | AATAATCATTTTCATAGTACGTATGATTAGAAAAAA [XGTACX_site2589] | 11 ± 0.66
52 | CCATTTATTATTTGGGGTACATTTAATTAATATTTT [XGTACX_site5940] | 11.5 ± 1
53 | AATAAAAAAAATTTCTGTACATATATTTATTATATA [XGTACX_site1883] | 11.1 ± 0.74
54 | GATCATTTAAAATAAGTAATATTTTTTTTACTTTTG [TGCATGCA_negctrl_site602] | 9.62 ± 0.26
55 | ACATATAATATAAAGTGTACAAGAAAATAAAAATAA [XGTACX_site1273] | 11.3 ± 0.77
56 | TTTCCTGGTCAAGGGGTTACGGTTACGTCCTCTTGC [CACACA_negctrl_site856] | 10.7 ± 0.49
57 | TACGTTTTAAAACACACACACAAAAAAAAAAAAAAA [CACACA_site3876] | 9.97 ± 0.64
58 | AAAAAAAAAAGAAAAAGTACATACATACATATATAT [XGTACX_site6405] | 11.3 ± 0.83
